Values joined by “and” are separate entries in the source; they are usually repeats but may differ in a detail not shown here. Identical values can stand only once. In all, about 5,500 compounds went through this assay and about 2,000 (36%) were called active. About 18% were inconclusive and are not listed. Rule as the data show it: active = normalized growth mostly below about 0.91 (no sharp cut-off); inconclusive = no clear call, values can overlap the other calls; inactive = mostly above about 0.92. The list shows a part of the results.
Assay: chemical genetic growth profiling, strain panel (AID 1159580);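 also: tested at 20 µM; growth read once vehicle control cultures reached saturation at 30 °C; 1 = growth at the plate median or of vehicle wells; lower values mean less growth of the strain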
Settings: S. cerevisiae deletion strains, growth OD

Measured: normalized growth

CC1=C(O)C(=O)C=C2C1=CC=C1[C@@]2(C)CC[C@@]2(C)[C@@H]3C[C@](C)(C(=O)O)CC[C@]3(C)CC[C@]12C
active: locus YAL021C, strain ccr4, active compounds read low 0.56 | locus YAL026C, strain drs2, active compounds read low 0.51 | locus YAL030W, strain snc1, active compounds read low 0.573 | locus YBL061C, strain skt5, active compounds read low 0.479 | locus YBR009C, strain hhf1, active compounds read low 0.375 | locus YBR023C, strain chs3, active compounds read low 0.42 | locus YBR171W, strain sec66, active compounds read low 0.812 | locus YBR229C, strain ROT2, active compounds read low 0.623 | locus YBR231C, strain swc5, active compounds read low 0.307 | locus YBR279W, strain paf1, active compounds read low 0.527 | locus YCL011C, strain gbp2, active compounds read low 0.433 | locus YCL016C, strain dcc1, active compounds read low 0.592 | locus YCL029C, strain bik1, active compounds read low 0.493 | locus YCL061C, strain MRC1, active compounds read low 0.611 | locus YCL069W, strain vba3, active compounds read low 0.611 | locus YCR088W, strain abp1, active compounds read low 0.64 | locus YDL005C, strain med2, active compounds read low 0.509 | locus YDL035C, strain GPR1, active compounds read low 0.391 | locus YDL040C, strain nat1, active compounds read low 0.848 | locus YDL074C, strain BRE1, active compounds read low 0.195 | locus YDL101C, strain DUN1, active compounds read low 0.264 | locus YDL134C, strain PPH21, active compounds read low 0.44 | locus YDL192W, strain arf1, active compounds read low 0.568 | locus YDR001C, strain nth1, active compounds read low 0.806 | locus YDR069C, strain doa4, active compounds read low 0.327 | locus YDR101C, strain arx1, active compounds read low 0.665 | locus YDR137W, strain rgp1, active compounds read low 0.238 | locus YDR159W, strain sac3, active compounds read low 0.403 | locus YDR162C, strain NBP2, active compounds read low 0.098 | locus YDR195W, strain ref2 0.348 | locus YDR297W, strain sur2, active compounds read low 0.429 | locus YDR318W, strain mcm21, active compounds read low 0.523 | locus YDR334W, strain swr1, active compounds read low 0.353 | locus YDR335W, strain msn5, active compounds read low 0.522 | locus YDR388W, active compounds read low 0.683 | locus YDR392W, strain spt3, active compounds read low 0.101 | locus YDR502C, strain sam2, active compounds read low 0.521 | locus YEL003W, strain gim4, active compounds read low 0.489 | locus YEL037C, strain rad23, active compounds read low 0.769 | locus YEL061C, strain CIN8 (second series), active compounds read low 0.403 | locus YEL061C, strain CIN8, active compounds read low 0.391 | locus YER015W, strain faa2, active compounds read low 0.429 | locus YER016W, strain bim1, active compounds read low 0.565 | locus YER110C, active compounds read low 0.766 | locus YER111C, strain swi4, active compounds read low 0.329 | locus YER155C, strain BEM2 (second series), active compounds read low 0.342 | locus YER155C, strain BEM2, active compounds read low 0.254 | locus YER167W, strain BCK2, active compounds read low 0.334 | locus YFR010W, strain ubp6, active compounds read low 0.657 | locus YGL078C, strain dbp3, active compounds read low 0.905 | locus YGL086W, strain mad1, active compounds read low 0.619 | locus YGL167C, strain pmr1, active compounds read low 0.706 | locus YGL173C, strain kem1, active compounds read low 0.27 | locus YGL227W, strain vid30, active compounds read low 0.571 | locus YGL240W, strain doc1, active compounds read low 0.646 | locus YGL248W, strain PDE1, active compounds read low 0.369 | locus YGL253W, strain hxk2, active compounds read low 0.485 | locus YGR135W, strain pre9, active compounds read low 0.557 | locus YGR252W, strain gcn5, active compounds read low 0.5 | locus YHR013C, strain ard1, active compounds read low 0.273 | locus YHR027C, strain rpn1, active compounds read low 0.423 | locus YHR030C, strain SLT2, active compounds read low 0.248 and 0.76 | locus YHR079C, strain IRE1 (second series), active compounds read low 0.659 | locus YHR079C, strain IRE1, active compounds read low 0.732 | locus YHR094C, strain hxt1, active compounds read low 0.721 | locus YHR129C, strain ARP1, active compounds read low 0.349 | locus YHR142W, strain chs7, active compounds read low 0.309 | locus YHR200W, strain rpn10, active compounds read low 0.749 | locus YIL066C, strain RNR3, active compounds read low 0.308 | locus YIL073C, strain SPO22, active compounds read low 0.623 | locus YIL125W, strain kgd1, active compounds read low 0.812 | locus YIR030C, strain dcg1, active compounds read low 0.552 | locus YJL092W, strain hpr5, active compounds read low 0.7 | locus YJL095W, strain BCK1 (second series), active compounds read low 0.372 | locus YJL095W, strain BCK1, active compounds read low 0.211 and 0.783 | locus YJL115W, strain asf1, active compounds read low 0.856 | locus YJL129C, strain trk1, active compounds read low 0.35 | locus YJL134W, strain LCB3, active compounds read low 0.692 | locus YJL154C, strain vps35, active compounds read low 0.776 | locus YJL164C, strain tpk1, active compounds read low 0.316 | locus YJL166W, strain qcr8, active compounds read low 0.312 | locus YJL168C, strain set2, active compounds read low 0.866 | locus YJL187C, strain SWE1 (second series), active compounds read low 0.142 | locus YJR043C, strain POL32, active compounds read low 0.385 | locus YJR066W, strain TOR1, active compounds read low 0.792 | locus YKL068W, active compounds read low 0.895 | locus YKL160W, strain elf1, active compounds read low 0.541 | locus YKL190W, strain CNB1, active compounds read low 0.315 | locus YKR001C, strain vps1, active compounds read low 0.13 | locus YKR026C, strain gcn3, active compounds read low 0.852 | locus YKR091W, strain srl3, active compounds read low 0.843 | locus YLL001W, strain dnm1, active compounds read low 0.617 | locus YLL026W, active compounds read low 0.74 | locus YLL041C, strain sdh2, active compounds read low 0.764 | locus YLR027C, strain aat2, active compounds read low 0.502 | locus YLR039C, strain RIC1, active compounds read low 0.157 | locus YLR058C, strain SHM2, active compounds read low 0.224 | locus YLR102C, strain apc9, active compounds read low 0.83 | locus YLR113W, strain HOG1, active compounds read low 0.472 | locus YLR221C, strain rsa3, active compounds read low 0.419 | locus YLR258W, strain gsy2, active compounds read low 0.541 | locus YLR262C, strain YPT6 (second series), active compounds read low 0.149 | locus YLR262C, strain YPT6, active compounds read low 0.182 | locus YLR268W, strain sec22, active compounds read low 0.355 | locus YLR320W, strain mms22, active compounds read low 0.256 | locus YLR330W, strain CHS5, active compounds read low 0.253 | locus YLR342W, strain FKS1 (second series), active compounds read low 0.336 | locus YLR342W, strain FKS1, active compounds read low 0.387 | locus YLR357W, strain rsc2, active compounds read low 0.731 | locus YLR370C, strain arc18, active compounds read low 0.704 | locus YLR371W, strain rom2, active compounds read low 0.418 | locus YLR384C, strain iki3, active compounds read low 0.759 | locus YLR418C, strain cdc73, active compounds read low 0.176 | locus YML016C, strain PPZ1, active compounds read low 0.547 | locus YML032C, strain rad52, active compounds read low 0.533 | locus YML120C, strain ndi1, active compounds read low 0.608 | locus YML124C, strain tub3, active compounds read low 0.738 | locus YMR058W, strain fet3, active compounds read low 0.0928 | locus YMR078C, strain ctf18, active compounds read low 0.472 | locus YMR125W, strain sto1, active compounds read low 0.827 | locus YMR129W, active compounds read low 0.795 | locus YMR205C, strain PFK2, active compounds read low 0.337 | locus YMR223W, strain ubp8, active compounds read low 0.581 | locus YMR231W, strain pep5, active compounds read low 0.365 | locus YMR263W, strain SAP30, active compounds read low 0.561 | locus YMR307W, strain GAS1, active compounds read low 0.252 | locus YNL067W, strain RPL9B, active compounds read low 0.518 | locus YNL071W, strain lat1, active compounds read low 0.11 | locus YNL183C, strain NPR1, active compounds read low 0.728 | locus YNL209W, strain ssb2, active compounds read low 0.303 | locus YNL233W, strain BNI4, active compounds read low 0.287 | locus YNL248C, strain rpa49, active compounds read low 0.708 | locus YNL250W, strain rad50, active compounds read low 0.887 | locus YNL271C, strain bni1, active compounds read low 0.882 | locus YNL307C, strain MCK1, active compounds read low 0.093 | locus YNR049C, strain mso1, active compounds read low 0.781 | locus YNR052C, strain pop2, active compounds read low 0.664 | locus YOL147C, strain pex11, active compounds read low 0.137 | locus YOR001W, strain rrp6, active compounds read low 0.678 | locus YOR061W, strain CKA2, active compounds read low 0.509 | locus YOR069W, strain VPS5, active compounds read low 0.638 | locus YOR070C, strain gyp1, active compounds read low 0.449 | locus YOR080W, strain dia2, active compounds read low 0.674 | locus YOR083W, strain WHI5, active compounds read low 0.624 | locus YOR106W, strain vam3, active compounds read low 0.244 | locus YOR136W, strain idh2, active compounds read low 0.765 | locus YOR144C, strain elg1, active compounds read low 0.304 | locus YOR184W, strain ser1, active compounds read low 0.173 | locus YOR231W, strain MKK1, active compounds read low 0.75 | locus YOR265W, strain rbl2, active compounds read low 0.552 | locus YOR270C, strain vph1, active compounds read low 0.236 | locus YOR290C, strain snf2, active compounds read low 0.249 | locus YOR316C, strain cot1, active compounds read low 0.698 | locus YPL051W, strain arl3, active compounds read low 0.209 | locus YPL078C, strain atp4, active compounds read low 0.528 | locus YPL106C, strain sse1, active compounds read low 0.435 | locus YPL240C, strain hsp82, active compounds read low 0.444 | locus YPL241C, strain CIN2, active compounds read low 0.565 | locus YPL256C, strain CLN2, active compounds read low 0.663 | locus YPR119W, strain clb2, active compounds read low 0.61 | locus YPR141C, strain kar3, active compounds read low 0.886 | locus YPR163C, strain tif3, active compounds read low 0.257 | locus YPR167C, strain met16, active compounds read low 0.538 | strain wtn01, active compounds read low 0.436
inactive: locus YBR021W, strain FUR4, active compounds read low 0.859 | locus YDL185W, strain tfp1, active compounds read low 0.943 | locus YKL009W, strain mrt4, active compounds read low 0.908 | locus YKL085W, strain MDH1 (second series), active compounds read low 0.941 | locus YKL085W, strain MDH1, active compounds read low 0.941 | locus YNL298W, strain CLA4, active compounds read low 0.918 | locus YNL322C, strain KRE1 (second series), active compounds read low 0.937 | locus YOL012C, strain htz1 0.278

Reference: PubChem BioAssay AID1159580 (chemical genetic matrix, 2015)
